Laboratory results from the supplement of paper PMC11732987, “Enantioselective OTUD7B fragment discovery through chemoproteomics screening and high-throughput optimisation” (Communications Chemistry, 2025).

Key:
Assay in all cases: log2 ratio of Biotin-Ahx-Ub-VS probe labelling (fragment/DMSO); higher = less target engagement (more negative = stronger competition), active = hit call of the paper (q ≤ 0.05, log2 ratio ≤ -1)
Details in all cases: compound concentration: 200 uM; treatment time: 3 h
ALG13 = biological target: T1, ALG13 (UniProt Q9NP73)
T1 sequence (whole entry): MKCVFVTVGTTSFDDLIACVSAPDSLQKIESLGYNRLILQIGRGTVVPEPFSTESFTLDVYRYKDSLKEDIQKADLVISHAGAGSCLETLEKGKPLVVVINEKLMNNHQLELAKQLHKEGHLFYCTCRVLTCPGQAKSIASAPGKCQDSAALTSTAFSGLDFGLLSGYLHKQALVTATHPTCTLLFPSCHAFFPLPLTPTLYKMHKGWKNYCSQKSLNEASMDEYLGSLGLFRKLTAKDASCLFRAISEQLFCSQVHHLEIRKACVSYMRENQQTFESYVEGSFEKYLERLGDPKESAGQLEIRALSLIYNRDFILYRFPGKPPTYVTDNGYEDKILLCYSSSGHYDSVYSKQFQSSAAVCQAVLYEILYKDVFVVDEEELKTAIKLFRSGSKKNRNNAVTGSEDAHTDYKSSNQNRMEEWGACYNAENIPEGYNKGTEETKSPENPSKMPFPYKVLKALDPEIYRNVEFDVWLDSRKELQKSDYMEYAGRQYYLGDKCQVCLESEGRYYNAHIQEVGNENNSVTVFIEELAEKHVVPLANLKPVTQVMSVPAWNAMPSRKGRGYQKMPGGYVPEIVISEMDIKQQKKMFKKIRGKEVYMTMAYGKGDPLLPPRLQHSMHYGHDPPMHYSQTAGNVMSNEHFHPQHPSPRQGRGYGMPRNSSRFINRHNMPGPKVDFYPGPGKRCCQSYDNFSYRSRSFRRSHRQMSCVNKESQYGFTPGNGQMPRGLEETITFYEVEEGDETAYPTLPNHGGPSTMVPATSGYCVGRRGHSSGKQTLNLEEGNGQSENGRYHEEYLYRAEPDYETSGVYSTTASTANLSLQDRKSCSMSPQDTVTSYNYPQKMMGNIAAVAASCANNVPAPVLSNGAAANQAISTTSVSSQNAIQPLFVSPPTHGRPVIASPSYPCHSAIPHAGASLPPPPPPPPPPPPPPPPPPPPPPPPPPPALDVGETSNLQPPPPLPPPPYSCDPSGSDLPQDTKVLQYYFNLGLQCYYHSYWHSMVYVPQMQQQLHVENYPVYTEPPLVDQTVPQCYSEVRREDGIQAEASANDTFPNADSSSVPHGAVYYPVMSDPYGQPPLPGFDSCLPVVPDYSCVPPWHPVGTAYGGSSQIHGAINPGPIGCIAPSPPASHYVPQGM
Procedure, shortened: (§1)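 Lysate from HEK293T cells, 495 µg per sample in Tris/CHAPS/IGEPAL buffer with protease inhibitors, was treated for 3 h in triplicate with fragment at 200 µM or vehicle. Biotin-Ahx-Ub-VS was next added at 0.5 µM final for 1 h. The labelled DUBs were enriched with NeutrAvidin, digested with LysC and trypsin, and run by diaPASEF LC-MS/MS, with values given as average log2 fragment/vehicle ratios by unpaired t-test on global-median-normalised Spectronaut quantities of proteins with ≥2 unique peptides.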

ATXN3 = ATXN3 (UniProt P54252)
Procedure, shortened: as §1

BAP1 = biological target: T2, BAP1 (UniProt Q92560)
T2 sequence (whole entry): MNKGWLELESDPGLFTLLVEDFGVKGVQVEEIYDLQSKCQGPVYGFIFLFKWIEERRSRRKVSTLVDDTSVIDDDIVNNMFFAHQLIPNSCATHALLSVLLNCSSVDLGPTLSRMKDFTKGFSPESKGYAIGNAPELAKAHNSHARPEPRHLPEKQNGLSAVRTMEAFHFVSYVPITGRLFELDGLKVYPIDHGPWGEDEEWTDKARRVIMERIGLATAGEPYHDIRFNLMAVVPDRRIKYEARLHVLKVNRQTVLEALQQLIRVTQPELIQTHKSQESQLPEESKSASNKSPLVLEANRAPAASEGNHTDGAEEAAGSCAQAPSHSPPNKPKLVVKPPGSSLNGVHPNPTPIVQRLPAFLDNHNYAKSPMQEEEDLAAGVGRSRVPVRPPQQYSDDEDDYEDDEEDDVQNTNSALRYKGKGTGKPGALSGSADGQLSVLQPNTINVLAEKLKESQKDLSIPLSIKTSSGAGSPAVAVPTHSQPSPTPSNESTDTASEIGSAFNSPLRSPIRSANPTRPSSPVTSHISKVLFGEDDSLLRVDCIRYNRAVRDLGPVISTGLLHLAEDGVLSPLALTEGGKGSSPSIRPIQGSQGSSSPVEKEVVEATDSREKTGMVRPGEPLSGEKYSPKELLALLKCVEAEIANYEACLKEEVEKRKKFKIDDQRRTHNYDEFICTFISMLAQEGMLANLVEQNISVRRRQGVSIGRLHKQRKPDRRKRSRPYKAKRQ
Procedure, shortened: as §1

EIF3F = EIF3F (UniProt O00303)
Procedure, shortened: as §1

EIF3H = EIF3H (UniProt O15372)
Procedure, shortened: as §1

FAM105A = biological target: T3, FAM105A (UniProt Q9NUU6)
T3 sequence (whole entry): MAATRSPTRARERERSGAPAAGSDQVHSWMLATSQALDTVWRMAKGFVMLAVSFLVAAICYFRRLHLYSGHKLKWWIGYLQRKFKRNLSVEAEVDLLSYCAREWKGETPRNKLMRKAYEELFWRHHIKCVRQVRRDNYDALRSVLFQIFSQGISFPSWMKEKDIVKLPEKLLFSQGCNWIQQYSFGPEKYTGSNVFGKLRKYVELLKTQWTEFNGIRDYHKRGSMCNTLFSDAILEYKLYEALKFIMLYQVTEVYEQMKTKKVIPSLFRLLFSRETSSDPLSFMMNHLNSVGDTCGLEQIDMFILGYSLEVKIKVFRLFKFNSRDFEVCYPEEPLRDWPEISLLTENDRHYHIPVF
Procedure, shortened: as §1

OTUB1 = OTUB1 (UniProt Q96FW1)
Procedure, shortened: as §1

OTUD4 = biological target: T4, OTUD4 (UniProt Q01804)
T4 sequence (whole entry): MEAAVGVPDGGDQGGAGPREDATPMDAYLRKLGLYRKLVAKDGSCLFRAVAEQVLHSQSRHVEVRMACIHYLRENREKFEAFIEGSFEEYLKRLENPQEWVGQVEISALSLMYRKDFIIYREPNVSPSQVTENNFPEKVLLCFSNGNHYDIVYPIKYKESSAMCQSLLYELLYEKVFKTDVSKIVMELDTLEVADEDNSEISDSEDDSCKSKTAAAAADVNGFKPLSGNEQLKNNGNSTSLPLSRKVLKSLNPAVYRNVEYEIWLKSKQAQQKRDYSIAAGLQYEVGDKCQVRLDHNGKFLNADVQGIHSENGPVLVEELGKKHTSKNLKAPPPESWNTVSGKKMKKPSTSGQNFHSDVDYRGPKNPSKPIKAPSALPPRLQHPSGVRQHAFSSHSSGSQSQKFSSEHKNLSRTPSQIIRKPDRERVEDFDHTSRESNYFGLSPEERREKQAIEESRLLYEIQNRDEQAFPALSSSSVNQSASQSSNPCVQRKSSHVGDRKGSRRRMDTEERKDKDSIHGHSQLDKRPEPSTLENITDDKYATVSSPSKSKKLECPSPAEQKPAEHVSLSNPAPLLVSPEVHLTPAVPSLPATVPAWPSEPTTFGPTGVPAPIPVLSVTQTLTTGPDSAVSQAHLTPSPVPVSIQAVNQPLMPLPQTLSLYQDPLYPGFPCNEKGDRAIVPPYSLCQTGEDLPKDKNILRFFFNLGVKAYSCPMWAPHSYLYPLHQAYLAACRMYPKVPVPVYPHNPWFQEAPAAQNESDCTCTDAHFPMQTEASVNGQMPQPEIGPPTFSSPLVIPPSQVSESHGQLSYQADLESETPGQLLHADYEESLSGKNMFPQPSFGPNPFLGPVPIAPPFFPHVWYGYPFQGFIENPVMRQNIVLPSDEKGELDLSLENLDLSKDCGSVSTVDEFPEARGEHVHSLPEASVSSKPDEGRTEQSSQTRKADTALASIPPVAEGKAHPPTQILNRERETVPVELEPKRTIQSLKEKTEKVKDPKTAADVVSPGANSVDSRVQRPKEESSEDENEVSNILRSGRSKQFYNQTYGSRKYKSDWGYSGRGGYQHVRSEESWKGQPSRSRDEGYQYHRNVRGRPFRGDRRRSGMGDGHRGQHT
Procedure, shortened: as §1

OTUD5 = biological target: T5, OTUD5 (UniProt Q96G74)
T5 sequence (whole entry): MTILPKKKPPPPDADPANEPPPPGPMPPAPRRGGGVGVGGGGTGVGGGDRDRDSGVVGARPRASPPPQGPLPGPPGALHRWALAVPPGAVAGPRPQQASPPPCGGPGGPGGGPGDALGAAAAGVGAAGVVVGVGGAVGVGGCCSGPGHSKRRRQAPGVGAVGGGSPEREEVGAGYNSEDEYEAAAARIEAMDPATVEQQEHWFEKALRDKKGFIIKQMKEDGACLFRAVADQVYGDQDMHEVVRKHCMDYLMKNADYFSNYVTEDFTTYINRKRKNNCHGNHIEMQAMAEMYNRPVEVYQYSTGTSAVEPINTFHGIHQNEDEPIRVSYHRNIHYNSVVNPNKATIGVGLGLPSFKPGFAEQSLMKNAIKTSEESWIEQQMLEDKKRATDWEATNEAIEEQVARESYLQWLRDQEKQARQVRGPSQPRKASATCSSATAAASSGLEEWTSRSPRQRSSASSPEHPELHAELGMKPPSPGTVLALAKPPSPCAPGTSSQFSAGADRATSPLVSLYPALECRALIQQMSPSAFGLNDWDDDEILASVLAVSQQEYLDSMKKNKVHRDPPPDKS
Procedure, shortened: as §1

Measured: log2 ratio of Biotin-Ahx-Ub-VS probe labelling

Chain of EIF3H (O15372 whole entry): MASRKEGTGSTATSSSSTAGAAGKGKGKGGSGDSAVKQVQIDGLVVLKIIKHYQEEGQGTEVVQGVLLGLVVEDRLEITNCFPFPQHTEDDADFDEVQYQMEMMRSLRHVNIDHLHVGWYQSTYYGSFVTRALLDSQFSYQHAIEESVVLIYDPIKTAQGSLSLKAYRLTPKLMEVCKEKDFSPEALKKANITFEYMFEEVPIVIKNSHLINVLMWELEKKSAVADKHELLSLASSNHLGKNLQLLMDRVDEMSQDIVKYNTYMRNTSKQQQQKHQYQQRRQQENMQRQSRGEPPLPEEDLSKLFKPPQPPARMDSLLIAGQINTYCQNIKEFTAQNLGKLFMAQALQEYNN
Chain of OTUB1 (Q96FW1 whole entry): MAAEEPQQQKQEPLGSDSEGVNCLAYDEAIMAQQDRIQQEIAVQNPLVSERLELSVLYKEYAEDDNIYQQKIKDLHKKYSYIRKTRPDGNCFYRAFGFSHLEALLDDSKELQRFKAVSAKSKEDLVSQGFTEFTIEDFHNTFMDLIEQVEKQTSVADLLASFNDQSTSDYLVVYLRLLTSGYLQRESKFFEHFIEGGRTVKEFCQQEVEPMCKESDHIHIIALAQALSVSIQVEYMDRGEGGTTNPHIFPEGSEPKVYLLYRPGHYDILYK
Chain of ATXN3 (P54252 whole entry): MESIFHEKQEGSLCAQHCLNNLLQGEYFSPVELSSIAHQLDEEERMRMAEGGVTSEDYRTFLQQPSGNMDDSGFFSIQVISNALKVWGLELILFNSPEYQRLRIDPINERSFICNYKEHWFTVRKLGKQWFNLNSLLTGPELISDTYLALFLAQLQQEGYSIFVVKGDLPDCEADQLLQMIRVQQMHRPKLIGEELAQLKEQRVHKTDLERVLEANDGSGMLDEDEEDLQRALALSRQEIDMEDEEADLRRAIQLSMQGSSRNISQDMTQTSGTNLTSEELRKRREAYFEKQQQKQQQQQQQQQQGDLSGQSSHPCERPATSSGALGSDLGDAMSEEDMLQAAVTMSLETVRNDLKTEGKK
Chain of EIF3F (O00303 whole entry): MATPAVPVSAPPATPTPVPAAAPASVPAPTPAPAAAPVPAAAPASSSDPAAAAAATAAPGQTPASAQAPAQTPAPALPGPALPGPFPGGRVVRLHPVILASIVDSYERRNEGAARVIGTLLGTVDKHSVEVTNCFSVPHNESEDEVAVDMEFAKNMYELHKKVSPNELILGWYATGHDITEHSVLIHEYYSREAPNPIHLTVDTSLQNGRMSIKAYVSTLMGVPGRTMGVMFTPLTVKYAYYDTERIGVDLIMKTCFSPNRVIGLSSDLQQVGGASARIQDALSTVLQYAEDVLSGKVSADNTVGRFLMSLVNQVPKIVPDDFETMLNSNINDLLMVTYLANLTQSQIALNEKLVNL

O=C(CCl)NC1CCCCNC1=O (centres undefined)
inactive: ALG13 -0.0613 | ATXN3 -0.417 | BAP1 -0.683 | EIF3F -0.598 | EIF3H 0.103 | FAM105A 0.229 | OTUB1 -0.231 | OTUD4 -0.342 | OTUD5 -0.397
